In PubChem BioAssay (EPA / NIEHS):
“And” between values parts separate entries of the source, which are not always exact repeats. Equal values may be shown once. Results filed as inconclusive are left out. Some structures have more than one record in an assay (separate samples or runs), and their calls can disagree. The source made the active and inactive calls. How the source made its calls: active means hit-call score of the fitted dose curve at least 0.9, where 1 is the maximum; inconclusive means response in the unintended direction; inactive means score below 0.9.

Each compound was assayed against rat Monoamine Oxidase, MAO-B, Peripheral (MAOBP), Maob (gene 25750) (UniProt P19643) (assay: NVS_ENZ_rMAOBP: NovaScreen (NVS) Enzymatic Assay for rat Monoamine Oxidase, MAO-B, Peripheral (MAOBP) (AID 2283242)).
Sequence of rat Monoamine Oxidase, MAO-B, Peripheral (MAOBP), Maob (gene 25750) (P19643 whole entry, looked up): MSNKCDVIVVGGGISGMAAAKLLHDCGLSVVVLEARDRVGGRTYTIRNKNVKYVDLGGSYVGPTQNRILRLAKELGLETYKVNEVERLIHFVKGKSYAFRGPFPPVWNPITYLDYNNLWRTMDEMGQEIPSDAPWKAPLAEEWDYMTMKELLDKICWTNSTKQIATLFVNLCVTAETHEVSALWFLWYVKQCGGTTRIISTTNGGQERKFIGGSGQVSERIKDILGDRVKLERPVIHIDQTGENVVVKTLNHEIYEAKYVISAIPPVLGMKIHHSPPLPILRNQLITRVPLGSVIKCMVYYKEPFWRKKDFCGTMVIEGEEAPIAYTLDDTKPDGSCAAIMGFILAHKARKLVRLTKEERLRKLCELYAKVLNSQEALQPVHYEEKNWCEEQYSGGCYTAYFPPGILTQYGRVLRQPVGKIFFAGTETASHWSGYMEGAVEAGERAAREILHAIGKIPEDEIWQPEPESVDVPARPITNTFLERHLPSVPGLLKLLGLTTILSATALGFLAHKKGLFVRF

SMILES	outcome	AC50
COC(=O)C=C(C)OP(=O)(OC)OC	inactive	–
CCCCNC(=O)OCC#CI	–	42.4 µM (active)
CN(C)C(=S)SSC(=S)N(C)C	inactive	–
CNC(=S)S	inactive	–

These compounds were tested on rat Monoamine Oxidase, MAO-A, Central (MAOAC), gene 29253 (assay: NVS_ENZ_rMAOAC: NovaScreen (NVS) Enzymatic Assay for rat Monoamine Oxidase, MAO-A, Central (MAOAC) (AID 2283243);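 further: potency refers to inhibition seen as signal drop below DMSO baseline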).
Procedure, shortened: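 Single-concentration duplicate testing at 25 uM, then concentration-response for actives, in a lysate-based radiodetection MAO-A activity assay from rat brain. Enzyme activity measured 1.5 hours post-dosing; DMSO served as negative control and baseline.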

SMILES	outcome	AC50
COC(=O)c1ccccc1C(=O)OC	inactive	–
COc1nc(C)nc(NC(=O)NS(=O)(=O)c2ccccc2Cl)n1	inactive	37.7 µM (active)
O=C(Nc1ccccc1)Nc1ccnc(Cl)c1	–	25 µM (active)
CC1=C(C(=O)Nc2ccccc2)SCCO1	–	17.5 µM (active)
Fc1ccc(Oc2ccnc3cc(Cl)cc(Cl)c23)cc1	inactive	–
CON(C)C(=O)Nc1ccc(Cl)c(Cl)c1	–	20.5 µM (active) [middle of 4 runs]
Oc1ccccc1-c1ccccc1	–	25 µM (active)
CC1COC(Cn2cncn2)(c2ccc(Oc3ccc(Cl)cc3)cc2Cl)O1 (stereo not drawn)	–	1.8 µM (active)
CCNc1nc(Cl)nc(NC(C)C)n1	inactive	25 µM (active) and 8.22 µM (active)
Cc1ccc(-c2c(Cl)nc(C#N)n2S(=O)(=O)N(C)C)cc1	–	4.79 µM (active)

Each compound was assayed against Adenosine receptor A1 (Bos taurus) (UniProt P28190) (assay: NVS_GPCR_bAdoR_NonSelective: NovaScreen (NVS) G Protein-Coupled Receptor Assay for bovine Adenosine Receptor (AdoR), Non-selective Binding (AID 2283244)).
Procedure, shortened: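 Cell-free binding with membranes from bovine striatum: radioligand displaced by test chemical, read after 1 h by filtration and scintillation. Single-point 25 uM duplicate primary, 50 uM top concentration in follow-up curves, DMSO baseline.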

Sequence of Adenosine receptor A1 (Bos taurus) (P28190 whole entry, looked up): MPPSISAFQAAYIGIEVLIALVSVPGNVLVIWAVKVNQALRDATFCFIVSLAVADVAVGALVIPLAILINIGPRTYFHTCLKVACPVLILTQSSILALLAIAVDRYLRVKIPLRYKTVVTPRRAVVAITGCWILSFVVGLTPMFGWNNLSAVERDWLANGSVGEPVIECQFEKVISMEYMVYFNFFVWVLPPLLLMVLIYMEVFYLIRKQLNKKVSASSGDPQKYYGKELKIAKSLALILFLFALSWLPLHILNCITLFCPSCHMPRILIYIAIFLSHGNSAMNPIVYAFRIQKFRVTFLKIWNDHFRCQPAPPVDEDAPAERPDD

SMILES	AC50	outcome
COc1nc(NC(C)C)nc(NC(C)C)n1	25 µM (active)	–
CCCCNC(=O)OCC#CI	11.9 µM (active)	inactive
CCOC(=O)CC(SP(=S)(OC)OC)C(=O)OCC (stereo not drawn)	9.48 µM (active)	–
CO/C=C(/C(=O)OC)c1ccccc1Oc1cc(Oc2ccccc2C#N)ncn1	19.1 µM (active) and 7.23 µM (active)	–
CCNc1nc(Cl)nc(NC(C)C)n1	8.64 µM (active)	–

The compounds below were run on bovine Histamine 1 Receptor (H1), gene 281231 (assay: NVS_GPCR_bH1: NovaScreen (NVS) G Protein-Coupled Receptor Assay for bovine Histamine 1 Receptor (H1) (AID 2283246)).
Procedure, shortened: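 Hits from a 25 uM duplicate primary screen were retested in concentration series (top 50 uM); binding measured as scintillation-counted displacement of radioligand from bovine cerebellar membranes after 1 h, normalised to DMSO.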

SMILES	outcome
CC(C)Oc1cc(-n2nc(C(C)(C)C)oc2=O)c(Cl)cc1Cl	inactive
CNC(=S)S	inactive
CCNc1nc(Cl)nc(NC(C)C)n1	inactive

What follows are compounds tested on guinea pig Leukotriene B4 Receptor (LTB4), gene 100379538 (assay: NVS_GPCR_gLTB4: NovaScreen (NVS) G Protein-Coupled Receptor Assay for guinea pig Leukotriene B4 Receptor (LTB4) (AID 2283247)).
Experimental: NVS_GPCR_gLTB4 is a biochemical, single-readout assay that uses extracted gene-proteins from Guinea pig spleen membranes in a tissue-based cell-free assay. Measurements were taken 2 hours after chemical dosing in a 48-well plate.NVS_GPCR_gLTB4 is one of one assay component(s) measured or calculated from the NVS_GPCR_gLTB4 assay. It is designed to make measurements of radioligand binding, a form of binding reporter, as detected with scintillation counting signals by Filter-based radiodetection technology.Data from the assay component NVS_GPCR_gLTB4 was analyzed into 1 assay endpoint. This assay endpoint, NVS_GPCR_gLTB4, was analyzed in the positive analysis fitting direction relative to DMSO as the negative control and baseline of activity. Using a type of binding reporter, loss-of-signal activity can be used to understand changes in the binding as they relate to the gene Ltb4r. Furthermore, this assay endpoint can be referred to as a primary readout, because the performed assay has only produced 1 assay endpoint. To generalize the intended target to other relatable targets, this assay endpoint is annotated to the gpcr intended target family, where the subfamily is rhodopsin-like receptor.
Binding assays used specific radioligands (tritiated, iodinated) with non-radioactive competitive displacement ligands in agonist or antagonist protocols (as indicated) and various reference compounds and inhibitors to titrate specific binding to receptors and transporters. Most enzyme assays (CYPs, kinases, phosphatases, proteases, HDACs) used recombinant protein and specific substrates (fluorescence mostly, some colorimetric and radioactive) and inhibitors, followed by a biochemical separation of substrate and product. All assays for the biochemical HTS were initially run in duplicate at a single concentration (10 uM for CYP450 assays and 25 uM for all others). […]

SMILES	outcome	AC50
N#CC(CCc1ccc(Cl)cc1)(Cn1cncn1)c1ccccc1 (stereo not drawn)	inactive	–
CCCCNC(=O)n1c(NC(=O)OC)nc2ccccc21	inactive	–
Cc1ccc(-c2c(Cl)nc(C#N)n2S(=O)(=O)N(C)C)cc1	–	1.93 µM (active)

Each compound was assayed against guinea pig Leukotriene D4 Receptor (LTD4), CYSLTR1 (gene 100135514) (UniProt Q2NNR5) (assay: NVS_GPCR_gLTD4: NovaScreen (NVS) G Protein-Coupled Receptor Assay for guinea pig Leukotriene D4 Receptor (LTD4) (AID 2283248)).
Procedure, shortened: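 Guinea pig lung membrane preparation; bound radioligand measured by filter scintillation after 1 h, loss of signal versus DMSO marking displacement. Compounds tested at 25 uM in duplicate, hits retested to max 50 uM.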

Sequence of guinea pig Leukotriene D4 Receptor (LTD4), CYSLTR1 (gene 100135514) (Q2NNR5 whole entry, looked up): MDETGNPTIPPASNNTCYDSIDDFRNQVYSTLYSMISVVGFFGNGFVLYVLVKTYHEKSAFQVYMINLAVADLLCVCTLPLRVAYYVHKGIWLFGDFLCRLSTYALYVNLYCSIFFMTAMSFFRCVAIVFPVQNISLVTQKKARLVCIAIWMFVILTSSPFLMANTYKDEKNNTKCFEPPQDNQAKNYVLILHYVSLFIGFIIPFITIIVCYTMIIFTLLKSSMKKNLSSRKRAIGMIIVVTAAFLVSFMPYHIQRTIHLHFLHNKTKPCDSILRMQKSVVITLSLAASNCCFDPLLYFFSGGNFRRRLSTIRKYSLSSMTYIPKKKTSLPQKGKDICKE

SMILES	AC50	outcome
CCON=C(CC)C1=C(O)CC(c2c(C)cc(C)cc2C)CC1=O (stereo not drawn)	4.89 µM (active)	–
CCOc1cc(Oc2ccc(C(F)(F)F)cc2Cl)ccc1[N+](=O)[O-]	–	inactive
C#CCOS(=O)OC1CCCCC1Oc1ccc(C(C)(C)C)cc1 (stereo not drawn)	–	inactive
C=CCC1=C(C)C(OC(=O)C2C(C=C(C)C)C2(C)C)CC1=O (stereo not drawn)	–	inactive
Cc1ccc(-c2c(Cl)nc(C#N)n2S(=O)(=O)N(C)C)cc1	–	inactive
